PubChem BioAssay (Tox21)
Results filed as inconclusive are left out. A call without a number means that no potency is given here. Unmarked numbers belong to inactive results. The source made the active and inactive calls. Unless noted, the call rests on the fitted dose curve; in most records, active means well fitted curve in the direction sought with a large enough effect in the repeat runs; inconclusive means weak or mixed curves; inactive means no such curve, though single readings can be large; an effect the other way counts as inactive or inconclusive.

What was measured:
[1] = qHTS assay to identify small molecule agonists of the NFkB signaling pathway - cell viability counter screen (AID 1159515; calls by dose curve; further: nearly all actives have a fitted effect of over 55% in size; further: potency means the concentration at half of the fitted maximal effect; on activity, negative = cytotoxic: series mostly up to about 61 µM)
Procedure, shortened: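 NFkB-bla ME-180 cells, 2,000/well, were plated overnight at 37 C, 5% CO2, then exposed to compounds in DMSO for 5 hr. After the bla FRET read, CellTiter-Glo was added to the same wells; luminescence was read after 30 min at room temperature.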

[2] = qHTS assay to identify small molecule agonists of the endoplasmic reticulum stress response signaling pathway (AID 1159516; active means well fitted activation curve with a large enough effect in the signal ratio in the repeat runs, not every such curve was filed as active; the % refers to the signal ratio)
Procedure, shortened: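 CellSensor ESRE-bla HeLa cells, carrying a beta-lactamase reporter driven by the ER stress response element, were plated overnight and exposed to compounds for 5 hr at 37 C. Reporter activity was read as FRET substrate fluorescence after 2 hr at room temperature.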

[3] = qHTS assay to identify small molecule agonists of the endoplasmic reticulum stress response signaling pathway - cell viability counter screen (AID 1159517; calls by dose curve; further: series mostly up to about 61 µM; nearly all actives have a fitted effect of over 50% in size)
Procedure, shortened: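 ESRE-bla HeLa cells, 1,500 per well, seeded overnight then treated with compounds for 5 hr at 37 C. After the beta-lactamase read, viability in the same wells is measured by CellTiter-Glo luminescence after 30 min at room temperature.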

[4] = qHTS assay to identify small molecule antagonists of the retinoid-related orphan receptor gamma (ROR-gamma) signaling pathway - cell viability counter screen (AID 1159520); further: nearly all actives have a fitted effect of over 50% in size; further: potency means the concentration at half of the fitted maximal effect
Procedure, shortened: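 Tet-on ROR gamma CHO cells were given compounds for 2 hr, then doxycycline hyclate at 1 uM final, and incubated 16 hr at 37 C. Viability was measured as ATP content by CellTiter-Glo luminescence.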

[5] = qHTS assay to identify small molecule agonists of the AP-1 signaling pathway - cell viability counter screen (AID 1159525; calls by dose curve; further: nearly all actives have a fitted effect of over 55% in size)
Procedure, shortened: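 AP-1-bla ME-180 cells in Opti-MEM with 0.5% dialyzed FBS, compound exposure 5 h at 37 C in 15-point titration. Viability read in the same wells as ATP content by CellTiter-Glo luminescence, normalised to tetra-n-octylammonium bromide and DMSO controls.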

[6] = qHTS assay to identify small molecule agonists of the AP-1 signaling pathway (AID 1159526; calls by dose curve)
[7] = target: Retinoic acid receptor RXR-alpha (Homo sapiens) (UniProt P19793); assay: qHTS assay to identify small molecule agonists of the RXR signaling pathway (AID 1159527; calls by dose curve; further: nearly all actives have a fitted effect of over 35% in size)
Sequence of Retinoic acid receptor RXR-alpha (Homo sapiens) (P19793 whole entry, looked up): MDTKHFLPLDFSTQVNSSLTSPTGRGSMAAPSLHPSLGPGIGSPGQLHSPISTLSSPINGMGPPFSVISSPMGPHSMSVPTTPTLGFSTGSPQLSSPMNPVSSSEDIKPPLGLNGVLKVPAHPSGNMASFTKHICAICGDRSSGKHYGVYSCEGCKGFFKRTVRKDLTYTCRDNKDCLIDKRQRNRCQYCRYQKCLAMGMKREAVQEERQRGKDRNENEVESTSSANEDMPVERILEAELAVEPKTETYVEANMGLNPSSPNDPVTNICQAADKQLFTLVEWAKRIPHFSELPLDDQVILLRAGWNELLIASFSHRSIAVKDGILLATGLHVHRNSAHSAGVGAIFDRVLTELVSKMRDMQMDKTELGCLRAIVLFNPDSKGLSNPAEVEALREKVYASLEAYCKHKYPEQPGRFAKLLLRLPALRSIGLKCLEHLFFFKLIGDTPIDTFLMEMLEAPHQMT
Procedure, shortened: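 Agonist-mode beta-lactamase reporter assay: HEK 293T RXR-alpha-UAS-bla cells treated 16 hr at 37 C with compounds, 9-cis retinoic acid as positive control. LiveBLAzer FRET substrate, 405 nm excitation, 460/530 nm emission.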

[8] = qHTS assay to identify small molecule agonists of the RXR signaling pathway - cell viability counter screen (AID 1159529); further: series mostly up to about 77 µM; nearly all actives have a fitted effect of over 50% in size
Procedure, shortened: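 CellTiter-Glo luminescence gave viability in the wells also read for beta-lactamase. Cells (RXR-alpha-UAS-bla HEK 293T, 2% charcoal-stripped FBS medium) had 5 hr plating, then 16 hr compound exposure at 37 C; tetraoctyl ammonium bromide served as positive control.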

[9] = qHTS assay to identify small molecule antagonists of the retinoid acid receptor (RAR) signaling pathway - cell viability counter screen (AID 1159551); further: nearly all actives have a fitted effect of over 35% in size
Procedure, shortened: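 C3RL4 cells were seeded overnight at 37 C, then treated with compounds plus 1 uM (final) retinol for 6 h at 37 C. Viability was read as ATP by CellTiter-Glo luminescence after 30 min at room temperature.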

[10] = qHTS assay to identify small molecule antagonists of the retinoic acid receptor (RAR) signaling pathway (AID 1159552; further: nearly all actives have a fitted effect of over 50% in size)
Procedure, shortened: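 Luminescent RARE reporter read-out in C3RL4 cells: 6 hr co-treatment at 37 C of test compounds with retinol at 1 uM final. Cells plated overnight beforehand; luciferase reagent incubated 30 min at room temperature before reading.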

[11] = qHTS assay to identify small molecule antagonists of the estrogen related receptor (ERR) signaling pathway from Tox21 library - cell viability counter screen (AID 1224834); further: nearly all actives have a fitted effect of over 30% in size; further: potency means the concentration at half of the fitted maximal effect
Procedure, shortened: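 ERR reporter cells were plated 6 h before compound addition, then exposed to test compounds in DMSO for 17.5 h at 37 C. Viability was read as CellTiter-Fluor fluorescence after a 30-minute incubation at 37 C.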

[12] = qHTS assay to identify small molecule antagonists of the vitamin D receptor (VDR) signaling pathway - cell viability counter screen (AID 743225); further: nearly all actives have a fitted effect of over 50% in size; further: potency means the concentration at half of the fitted maximal effect
Procedure, shortened: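 Cytotoxicity counter screen read by CellTiter-Glo luminescence (30 min, room temperature) in the same wells as the VDR-bla antagonist readout. HEK 293T VDR-UAS-bla cells had 16 h at 37C with compound and 3 nM (final) 1-alpha,25-dihydroxyvitamin D3, then 2 h with FRET substrate.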

[13] = qHTS assay to identify small molecule agonists of the retinoic acid receptor (RAR) signaling pathway (AID 1159553)
Procedure, shortened: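 C3RL4 cells carrying a RARE luciferase reporter were plated overnight at 37 C, then exposed to compounds in DMSO for 6 hr at 37 C and 5% CO2. Luminescence was read 30 min after luciferase reagent addition at room temperature.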

[14] = target: Nuclear receptor ROR-gamma (Homo sapiens) (UniProt P51449); assay: qHTS assay to identify small molecule antagonists of the retinoid-related orphan receptor gamma (ROR-gamma) signaling pathway (AID 1159521)
Procedure, shortened: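 Antagonist read-out: drop in luminescence (ONE-Glo) from an RORE-LUC reporter in CHO cells with doxycycline-inducible ROR-gamma; 2 hr compound pretreatment, 1 uM doxycycline, 16 hr incubation at 37 C.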

[15] = qHTS assay to identify small molecule antagonists of the estrogen related receptor (ERR) signaling pathway - cell viability counter screen (AID 1224818);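 further: series mostly up to about 46 µM; viability measured after 17.5 h of compound exposure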
Procedure, shortened: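 ERR reporter cells plated 6 h at 37 C/5% CO2, then compounds in DMSO pin-transferred and incubated 17.5 h at 37 C. Viability read as CellTiter-Fluor fluorescence after 30 min at 37 C.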

[16] = qHTS assay to identify small molecule antagonists of the estrogen related receptor (ERR) signaling pathway (AID 1224819)
Procedure, shortened: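 ERR reporter cells were plated at 2,000 cells/well and left 6 h at 37 C/5% CO2 before pin-tool transfer of compounds in DMSO. After 18 h at 37 C, One-Glo was added and luminescence was read 30 min later at room temperature.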

[17] = qHTS assay to identify small molecule agonists of the estrogen related receptor (ERR) signaling pathway (AID 1224820)
Procedure, shortened: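 ERR reporter cell line (from NTP), 2,000 cells/well, incubated 6 h before compound addition, then 18 h at 37 C. Luminescence measured 30 min after One-Glo reagent at room temperature.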

[18] = system: estrogen-related receptor alpha (ERRalpha) with PGC-1alpha coactivator, human; assay: qHTS assay to identify small molecule antagonists of the estrogen related receptor signaling pathway with the pleiotropic PPARgamma coactivator (PGC) (AID 1224821; calls by dose curve)
Procedure, shortened: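 PGC/ERR reporter cell line, plated 6 h before compound addition, then exposed 18 h at 37 °C. Luciferase activity read by luminescence 30 min after One-Glo addition; decrease indicates antagonism.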

[19] = qHTS assay to identify small molecule antagonists of the estrogen related receptor signaling pathway with the pleiotropic PPARgamma coactivator (PGC) cell viability counter screen (AID 1224822; further: series mostly up to about 46 µM)
Procedure, shortened: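 PGC/ERR cells were seeded at 2,000 cells/well, rested 6 h at 37 C/5% CO2, then given compounds in DMSO by pin tool and incubated 17.5 h at 37 C. Viability came from CellTiter-Fluor fluorescence after 30 min.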

[20] = qHTS assay to identify small molecule agonists of the estrogen related receptor signaling pathway with the pleiotropic PPARgamma coactivator (PGC) (AID 1224823)
Procedure, shortened: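 PGC/ERR reporter cells seeded 6 h, then exposed to compounds (23 nL in DMSO) for 18 h at 37 C. One-Glo luciferase luminescence read after 30 min at room temperature.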

Structure (SMILES): O=C(Cl)c1cc(C(=O)Cl)cc(C(=O)Cl)c1
- Potency [1]: inactive
- Potency [2]: inactive
- Potency [3]: inactive
- Potency [4]: 61.1 µM (active)
- Potency [5]: inactive
- Potency [6]: inactive
- Potency [7]: inactive
- Potency [8]: inactive
- Potency [9]: inactive
- Potency [10]: inactive
- Potency [11]: inactive

Structure (SMILES): C[C@@H](c1ncncc1F)C(O)(Cn1cncn1)c1ccc(F)cc1F (stereo partly drawn)
- Potency [12]: inactive
- Potency [1]: inactive
- Potency [2]: inactive
- Potency [3]: inactive
- Potency [4]: inactive
- Potency [5]: inactive
- Potency [6]: inactive
- Potency [7]: inactive
- Potency [8]: inactive
- Potency [9]: inactive
- Potency [10]: inactive
- Potency [13]: inactive
- Potency [11]: inactive

Structure (SMILES): CC(C)O.CC(C)O.CCOC(=O)/C=C(\C)O.CCOC(=O)/C=C(\C)O.[Ti]
- Potency [12]: inactive
- Potency [1]: inactive
- Potency [2]: inactive
- Potency [3]: inactive
- Potency [4]: inactive
- Potency [5]: inactive
- Potency [6]: inactive
- Potency [7]: inactive
- Potency [8]: inactive
- Potency [9]: inactive
- Potency [10]: inactive
- Potency [13]: inactive
- Potency [11]: inactive

Structure (SMILES): CCCCCCCCCc1ccc(OCCOCCO)cc1
- Potency [12]: 18.3 µM (active)
- Potency [1]: inactive
- Potency [2]: inactive
- Potency [3]: inactive
- Potency [4]: inactive
- Potency [14]: 5.11 µM (active)
- Potency [11]: 10.2 µM (active)

Structure (SMILES): CCC(=O)O[C@]1(C(=O)CCl)[C@@H](C)C[C@H]2[C@@H]3CCC4=CC(=O)C=C[C@]4(C)[C@@]3(F)[C@@H](O)C[C@@]21C
- Potency [12]: inactive
- Potency [1]: inactive
- Potency [2]: inactive
- Potency [3]: inactive
- Potency [4]: inactive
- Potency [5]: inactive
- Potency [6]: inactive
- Potency [7]: inactive
- Potency [8]: inactive
- Potency [9]: inactive
- Potency [10]: inactive
- Potency [13]: inactive
- Potency [11]: inactive

Structure (SMILES): C#C[C@]1(O)CC[C@H]2[C@@H]3CCc4cc(OC5CCCC5)ccc4[C@H]3CC[C@@]21C
- Potency [1]: 21.3 µM (active)
- Potency [2]: inactive
- Potency [3]: inactive
- Potency [4]: 29.8 µM (active)
- Potency [14]: 10.6 µM (active)
- Potency [9]: inactive
- Potency [10]: inactive
- Potency [11]: inactive

Structure (SMILES): COc1cc2nc(N(C)CCCNC(=O)C3CCCO3)nc(N)c2cc1OC (stereo not drawn)
- Potency [12]: inactive
- Potency [1]: inactive
- Potency [2]: inactive
- Potency [3]: inactive
- Potency [4]: inactive
- Potency [5]: inactive
- Potency [6]: inactive
- Potency [7]: inactive
- Potency [8]: inactive
- Potency [9]: inactive
- Potency [10]: inactive
- Potency [13]: inactive
- outcome [15]: inactive
- Potency [16]: inactive
- outcome [17]: inactive
- Potency [18]: inactive
- outcome [19]: inactive
- outcome [20]: inactive

Structure (SMILES): C/C(=C(\CCOP(=O)(O)O)SC(=O)c1ccccc1)N(C=O)Cc1cnc(C)nc1N
- viability change, negative = cytotoxic [12]: 2.62% [at 6.95 µM]
- activity, negative = cytotoxic [1]: 2.97% [at 6.95 µM]
- activation [2]: -0.946% [at 6.95 µM]
- activity change, negative = cytotoxicity [3]: 8.35% [at 6.95 µM]
- activity, negative = cytotoxicity [4]: -0.156% [at 8.39 µM]
- viability change, negative = cytotoxic [5]: -3.18% [at 6.97 µM]
- activation [6]: -6.29% [at 6.97 µM]
- activation [7]: 7.58% [at 6.98 µM]
- activity change, negative = cytotoxicity [8]: -1.63% [at 6.97 µM]
- activity change, negative = cytotoxicity [9]: 2.57% [at 8.39 µM]
- activity, negative = inhibition [10]: 10.1% [at 8.39 µM]
- activation [13]: 0.351% [at 8.36 µM]
- viability change, negative = cytotoxic [11]: 0.62% [at 8.39 µM]

Structure (SMILES): CCOC(=O)C(F)(F)F
- Potency [1]: inactive
- Potency [2]: inactive
- Potency [3]: inactive
- Potency [4]: inactive
- Potency [5]: inactive
- Potency [6]: inactive
- Potency [7]: inactive
- Potency [8]: inactive
- Potency [9]: inactive
- Potency [10]: inactive
- Potency [13]: inactive
- Potency [11]: inactive
